Only some compounds are listed: those with a hit (about 2.5% of all), similar ones and a draw of the others.
Cruzain inh noDet – qHTS Assay for Promiscuous and Specific Inhibitors of Cruzain (without detergent). purified cruzain, Z-FR-AMC fluorescence, no detergent. hit rate 2.3% among 200,000. Potency, µM, hits mostly inhibitors. Cruzipain (Trypanosoma cruzi), P25779; further: nearly all actives have a fitted effect of over 40% in size
Target sequence (P25779 123-467 limits assumed): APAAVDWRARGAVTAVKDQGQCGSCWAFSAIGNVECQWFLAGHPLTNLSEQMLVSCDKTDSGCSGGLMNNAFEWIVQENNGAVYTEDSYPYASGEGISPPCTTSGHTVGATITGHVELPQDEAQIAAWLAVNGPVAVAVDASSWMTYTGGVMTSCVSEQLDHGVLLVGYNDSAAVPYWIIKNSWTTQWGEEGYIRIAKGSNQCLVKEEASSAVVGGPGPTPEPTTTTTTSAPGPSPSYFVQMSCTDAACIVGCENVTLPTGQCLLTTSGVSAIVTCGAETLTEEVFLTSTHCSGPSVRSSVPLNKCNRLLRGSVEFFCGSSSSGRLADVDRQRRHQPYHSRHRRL
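Purified cruzain at 1.5 nM, pre-incubated 15 min with compound at room temperature in 100 mM sodium acetate pH 5.5, 5 mM DTT, 0.00005% Triton X-100. Reaction started with 2 uM Z-FR-AMC; AMC fluorescence increase over 60 s gives rate.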
Cruzain Triton – qHTS Assay for Promiscuous and Specific Inhibitors of Cruzain (with detergent) | purified cruzain, Z-FR-AMC fluorescence, 0.01% Triton | Potency, µM, most hits filed as inhibitors | hit rate 0.43% among 200,000 | AID 1478, 2009; further: nearly all actives have a fitted effect of over 40% in size
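In this qHTS format, compounds are incubated with 1.5 nM cruzain for 15 min at room temperature before 2 uM Z-FR-AMC is added. Release of AMC is followed at 360/450 nm, and progress is taken as the 60 s fluorescence difference.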
Large screens that a line does not name were inactive. The call rests on the fitted dose curve; in most records, active means well fitted curve in the direction sought with a large enough effect; inconclusive means small, poorly fitted or top-dose-only effect, or another doubt; inactive means no such curve, though single readings can be large; an effect the other way counts as inactive or inconclusive.

O=C(/C=C/c1ccc(Br)cc1)c1ccc(NC(=O)c2ccco2)cc1	none
O=c1c(-c2ccc(F)c(F)c2)nc2cncnc2n1Cc1ccccc1Cl	none
N#Cc1c(NC(=O)COC(=O)c2ccc(F)cc2)sc2c1CCC2	Cruzain inh noDet inconclusive
Cc1ccc(-c2nc3sc(CCNC(=O)c4ccc(C)c(C)c4)c(C)n3n2)cc1	none
CCOc1ccc(NC(=O)CN2CCSc3ccc(S(=O)(=O)N4CCCC4)cc32)cc1	none
COc1ccc2ccc(=O)oc2c1CC=C(C)C	none
Cc1ccccc1Nc1sc(C(=O)c2ccc3c(c2)OCO3)c(N)c1S(=O)(=O)c1ccccc1	Cruzain inh noDet 7.9µM
CC(C)(C)c1ccc(C(=O)Nc2nonc2-c2nc3ccccc3[nH]2)cc1	Cruzain inh noDet 3.2µM
COc1cccc(Cn2c(=O)c(CCc3ccccc3)nc3cnc(OC)nc32)c1	Cruzain inh noDet inconclusive
CSc1nsc(/C=C/Nc2cccc(Cl)c2)c1C#N	Cruzain inh noDet 20µM
CCN(CC)S(=O)(=O)c1ccc(C(=O)OCC(=O)Nc2sc3c(c2C#N)CCCCC3)cc1	Cruzain inh noDet inconclusive
COC(=O)[C@]1(C)CC[C@@]2(C)CC[C@@]3(C)C4=CC=C5C(=CC(=O)C(O)=C5C)[C@@]4(C)CC[C@@]3(C)C2C1 (stereo partly specified)	none
Cc1ccc(NC(=O)Cc2ccc(-n3c(C)nc4cccnc43)cc2)c(Cl)c1	Cruzain Triton 8.9µM
CN(C)S(=O)(=O)c1ccc2c(c1)c(=O)c(C(=O)N1CCN(c3cccc(Cl)c3)CC1)cn2C	Cruzain inh noDet inconclusive
CC1=NN(c2ccc(Br)cc2)C(=O)/C1=C/c1cccs1	none
Cc1cc(N2CCC(C(=O)Nc3ccc(F)cc3C)CC2)n2nc(C)c(-c3ccc(Cl)cc3)c2n1	none
CCc1nc2ccccc2n1CCCCOc1ccc(C)cc1	none
CCc1ccc2oc(C(=O)NCCc3ccc(OC)c(OC)c3)cc(=O)c2c1	none
O=C1CS(=O)(=O)C2(C(=O)N(Cc3cccc(F)c3)c3ccccc32)N1c1ccccc1 (stereo unspecified)	Cruzain inh noDet 10µM
CCOc1cc(C(=O)NCc2nc(-c3cccc(C)c3)no2)cc(OCC)c1OCC	none
COC(=O)[C@@]1(Cc2ccc(F)cc2)[C@H]2c3cc(C(=O)N4CCCC4)n(Cc4ccccn4)c3C[C@H]2CN1C(=O)c1ccccc1	Cruzain inh noDet inconclusive
COc1cc2nc(NCCc3ccc(Cl)cc3)n3nc(-c4ccccc4)nc3c2cc1OC	none
Cc1ccccc1Oc1ncnc2oc(-c3ccccc3)cc12	none
CCCCNC(=O)[C@@H](c1ccccc1)N1Cc2ccccc2C1=O	none
Cn1c(SCC(=O)Nc2sc3c(c2C#N)CCC3)nnc1C1COc2ccccc2O1 (stereo unspecified)	none
Cc1ccc2[nH]c3c(NCCCN4CCCC4=O)ncnc3c2c1	none
COc1ccc2oc(=O)c(/C(C)=N/Nc3nc(-c4cc(C)ccc4C)cs3)cc2c1	Cruzain inh noDet 12.6µM
CN(Cc1c(O)ccc2c1oc(=O)c1ccccc12)C1CCCCC1	none
COc1ccc(N2CCN(C(=O)CN3C(=O)CSc4c3c(C)nn4-c3ccccc3)CC2)cc1	none
Cc1ccccc1Nc1sc(C(=O)c2ccccc2)c(N)c1S(C)(=O)=O	none
O=C(COC(=O)CNS(=O)(=O)/C=C/c1ccccc1)NC1CCS(=O)(=O)C1 (stereo unspecified)	none
CCC(=O)Nc1ccc(NC(=O)CSc2nc3cc4c(cc3cc2C)CCC4)cc1	Cruzain inh noDet 25µM
CC(C)N=C(NC#N)SCc1ccc(F)cc1	none
CCCC12C(=O)C(C)(C(c3ccccc3)=C1c1ccccc1)C1C(=O)N(c3ccc(C)cc3)C(=O)C12 (stereo unspecified)	Cruzain inh noDet 20µM
O=C(Nc1nc(-c2cc(Cl)sc2Cl)cs1)c1ccc(Br)s1	Cruzain inh noDet 7.9µM
CCOc1ccc(-c2cc3nc(C4CCN(C(=O)OC(C)(C)C)CC4)c(C(=O)Nc4cccc(Cl)c4C)cn3n2)cc1	Cruzain inh noDet 7.9µM
COc1cccc(Nc2nc(-c3cccc(N4C(=O)c5ccccc5C4=O)c3)cs2)c1	Cruzain inh noDet 7.9µM
Cc1ccc(CNC(=O)Cn2c(=O)ccc3cc(S(=O)(=O)N4CCC(C)CC4)ccc32)cc1	none
COc1ccc(N(C)S(=O)(=O)c2cccc(C(=O)Nc3ccc(-n4cnnn4)cc3)c2)cc1	Cruzain inh noDet inconclusive
CCc1ccc(-c2nc(SCC(=O)NCCOC)c(-c3ccc(C)cc3)[nH]2)cc1	none
Cc1cc(C)cc(Nc2nc3c(S(=O)(=O)c4ccccc4)nnn3c3ccccc23)c1	Cruzain inh noDet inconclusive
CCC(C)NC(=O)COC(=O)c1oc2ccccc2c1CSc1ccc(Cl)cc1 (stereo unspecified)	Cruzain inh noDet 25.1µM
O=C(Nc1cccc2ccccc12)NC1CCCc2ccccc21 (stereo unspecified)	Cruzain inh noDet 12.6µM
O=C(Nc1ccc2oc(-c3ccccc3)nc2c1)c1ccc2ccccc2c1	none
COc1ccc(-c2nnc3sc(-c4ccccc4OC)nn23)cc1	Cruzain inh noDet inconclusive
O=C(/C=C/c1ccc(F)cc1)Nc1nc2ccccc2[nH]1	Cruzain inh noDet 10µM
COc1cc(C)ccc1OCCOc1c(Cl)cc(Cl)cc1Cl	none
O=C(NCCCc1nc2ccccc2n1Cc1ccc(F)cc1)C1CCCCC1	none
CC1CC(C)CN(C(=O)COC(=O)CCc2nc3ccccc3c(=O)[nH]2)C1 (stereo unspecified)	none
C/C(=N\Nc1nc2ccccc2s1)c1cccs1	none
COc1ccc2nc(C)cc(Nc3ccc(Cl)c(Cl)c3)c2c1	none
CC(C)CC(NC(=O)c1ccc(Cl)cc1)C(=O)OCC(=O)c1ccc2c(c1)NC(=O)CO2 (stereo unspecified)	Cruzain inh noDet 20µM
COc1ccc(N2CCC(CNS(=O)(=O)c3cccc(C(F)(F)F)c3)C2)cc1 (stereo unspecified)	Cruzain inh noDet 25µM
O=C(NC(=S)Nc1cc(Cl)ccc1N1CCOCC1)c1ccc(-c2cccc(Cl)c2)o1	Cruzain inh noDet 7.94µM
O=c1c2ccccc2nc(SCc2ccccc2)n1Cc1ccco1	none
Cc1ccc(Cl)cc1NC(=O)C(Cc1ccccc1)NS(=O)(=O)c1cccc2nsnc12 (stereo unspecified)	Cruzain inh noDet 25.1µM
COc1cccc(C(=O)Nc2cccc(-c3cn4c(C)csc4n3)c2)c1OC	none
Cc1ccc(N2C(=O)C(Cl)=C(N3CCN(C)CC3)C2=O)c(C)c1	Cruzain inh noDet inconclusive
N#Cc1ccc(-c2csc(NC(=O)c3ccc(S(=O)(=O)N4CCc5ccccc5C4)cc3)n2)cc1	Cruzain inh noDet 6.31µM
O=S(=O)(c1ccccc1)N1CCN(c2nc(-c3cccs3)nc3ccccc23)CC1	Cruzain inh noDet 16µM
COc1cc(/C=C2\SC(=S)N(Nc3ccccc3)C2=O)cc(OC)c1OC	none
O=c1c2ccccc2nc(SCc2ccc([N+](=O)[O-])cc2)n1CCCO	Cruzain inh noDet inconclusive
COc1ccccc1-c1nnc(NC(=O)C(C)SC2=NCCS2)s1 (stereo unspecified)	Cruzain inh noDet 16µM
CCOC(=O)c1c(NC(=O)COC(=O)Cn2cnc3ccccc32)sc(C)c1C	none
C=CCN1C=CC(=C/C=C(/C#N)C(=O)OCC)C=C1	Cruzain Triton inconclusive
C/C(=N\NC(=S)NC(C)C)c1ccc(Cl)s1	none

Assay outcomes as filed in PubChem BioAssay.
